Screens: PubChem, National Center for Advancing Translational Sciences (NCATS)
Only a selection was taken, and hits are over-represented in it overall.
CHX counter = Cycloheximide Counterscreen for Small Molecule Inhibitors of Shiga Toxin; cell reporter, cycloheximide protein synthesis inhibition counterscreen; max response, %; actives 12% (n = 300,000); in the data active means max response mostly above about 13%, no sharp cut-off; inactive means mostly below about 14%; further: read at 38.3 µM for the half of the compounds with a filed dose; 0% is about no effect
AMA1 RON2 block = qHTS for Inhibitors of AMA1-RON; Towards Development of Antimalarial Drug Lead: Primary Screen; AlphaScreen AMA1-biotinylated RON2 peptide binding; Potency, µM (doses to about 58.2 µM), for inactives: at the highest dose activity change, negative = inhibition, most hits filed as inhibitors; actives 0.2% (n = 360,000); AID 720542, 2013; active means well fitted inhibition curve with a large enough effect; inconclusive means small, poorly fitted or top-dose-only effect; inactive means no such curve, though single readings can be large or run the other way;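 further: potency means the concentration at half of the fitted maximal effect; 0% = vehicle wells and -100% = peptide control; nearly all actives have a fitted effect of over 45% in size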
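AMA1 (3D7) with his tag at 25 nM final met compounds first, then biotinylated RON2 peptide at 25 nM; detection used donor plus acceptor beads, 10 µg/mL apiece, read by AlphaScreen after 30 min at room temperature.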
Marburg entry inh = qHTS for inhibitors of binding or entry into cells for Marburg Virus; Marburg virus pseudotyped entry inhibition, cell reporter; Potency, µM (highest dose often 37.8 µM), for inactives: at the highest dose activity change, negative = inhibition, usual class: inhibitors; actives 1.8% (n = 300,000); AID 540276, 2011; calls by dose curve; tested in HEK293 cells; further: potency means the concentration at half of the fitted maximal effect; on the % scale 0 is the no-effect control and ±100 the full control effect
Lassa entry inh = qHTS for Inhibitors of binding or entry into cells for Lassa Virus; Lassa virus pseudotype entry inhibition, cell reporter; Potency, µM (top dose mostly 37.9 µM), for inactives: at the top dose activity change, negative = inhibition, actives largely listed as inhibitors; actives 1.2% (n = 300,000); AID 540256, 2011; calls by dose curve; tested in HEK293 cells; further: potency means the concentration at half of the fitted maximal effect; on the % scale 0 is the no-effect control and ±100 the full control effect; nearly all actives have a fitted effect of over 50% in size
Shiga inhibitor = A qHTS for Small Molecule Inhibitors of Shiga Toxin | Vero cells, Shiga toxin protein synthesis inhibition reporter | inhibition, % at 38.7 µM | actives 9.2% (n = 290,000) | AID 2315, 2010; in the data active means inhibition mostly above about 28%, no sharp cut-off; inactive means mostly below about 43%; further: 0% is about no effect
An asterisk follows results filed as active; ? = inconclusive; · = not tested or not shown; [ ] = remark or other dose.

SMILES	CHX counter	AMA1 RON2 block	Marburg entry inh	Lassa entry inh	Shiga inhibitor
Cc1ccc(NC(=O)C2CCN(C(=O)[C@@H]3Cc4ccccc4CN3)CC2)c(C)c1	14.3*	-13.4%	·	·	-10.5
O=C(CSc1nnc(-c2ccccc2O)o1)N1CCc2ccccc2C1	-2.3	44.1%	15.6%	-4.7%	-6.8
COC(=O)c1nnn(-c2ccc(F)c(Cl)c2)c1C(=O)OC	1.4	-5.2%	4.6%[46.1 µM]	15.3%	-9.5
Cc1ccc(NC(=O)Nc2cccnc2)cc1NC(=O)Nc1cccnc1	24.1*	-8.3%	·	·	64.2
Cc1ccc(S(=O)(=O)N2CCCC2C(=O)NCc2ccncc2)cc1 (stereo not given)	-3.3	0.0%	·	·	-17.4
N#Cc1ccc(C(C(=O)NC2CCCCC2)n2c(=O)c(-c3ccccc3)nc3ccccc32)cc1 (stereo not given)	·	-4.4%	·	·	·
COc1ccc(CCNC(=O)COC(=O)Cc2ccccc2[N+](=O)[O-])cc1	·	-12.4%	2.8%	1.0%	·
O=C(Nc1ccc(N2CCCC2)cc1)c1cccc(Cl)c1Cl	24.5*	-13.5%	-22.4%	3.8%	71.0*
Cc1ccc(C(=O)N/N=C/c2ccc(-c3ccc(Br)cc3[N+](=O)[O-])o2)o1	17.8*	44.9%	-16.0%	-6.7%	24.7
Cn1ccnc1SCC(=O)Nc1nc2ccccc2s1	34.2*	0.0%	·	·	71.8*
C=C(C)C(=O)Nc1nnc(-c2ccccc2C)s1	33.6*	25.3%	-0.4%	-10.3%	24.3
CCCCN(C=O)c1c(CC)nc2c(OCC(=O)c3ccc(F)cc3)cccn12	·	23.6%	·	·	·
O=C(NCCc1ccccc1)C(=O)Nc1cccc(Br)c1	·	·	·	18.5%[46.1 µM]	·
O=C(COC(=O)c1cccnc1Cl)c1cccc(Cl)c1	34.1*	-18.3%	1.6%	12.0%	38.7*
CN(C(=O)c1cccc(NC(=O)c2ccco2)c1)c1ccccc1	1.3	-7.0%	·	·	·
CCCCn1c(C2CC(=O)N(c3ccc(OCC)cc3)C2)nc2ccccc21 (stereo not given)	·	·	23.5%[46.1 µM]	0.0%[46.1 µM]	·
COCCNC(=O)c1cc2sccc2n1C	-0.2	12.3%	·	·	-2.0
CC(=O)c1ccc(OCC(=O)Nc2ccc3nc(C)sc3c2)cc1	-3.1	10.3%	-2.3%	-19.5%	-3.3
O=C(CN1CCOCC1)c1cccc2ccccc12	-4.5	?	1.6%	?	-4.4
Cc1ccc(Nc2ncnc(N)n2)cc1	36.5*	5.5%	22.8%[46.1 µM]	10.8%[46.1 µM]	49.7*
O=C(NCc1nc2ncc(Br)cc2[nH]1)c1ccccc1	15.4*	3.1%	?	2.9%	47.8
Cc1ccnc(NC(=S)NC(=O)c2ccco2)c1	39.8*	15.2%	?	?	96.1*
Cc1cc(CNC(=O)COc2ccccc2)c2ccccc2n1	17.2*	-8.3%	?	?	80.4
COC(=O)C(Cc1ccc(OC(=O)c2ccc(C(F)(F)F)cc2)cc1)N1Cc2ccccc2C1=O (stereo not given)	42.7*	-1.9%	?	10.2%	69.3*
COc1ccccc1NC(=O)Nc1ccc(C(=O)N2CCCCC2)cc1	27.2*	-3.0%	·	·	79.6*
SMILES	CHX counter	AMA1 RON2 block	Marburg entry inh	Lassa entry inh	Shiga inhibitor
O=C(Nc1nc2ccccc2[nH]1)c1ccc(Br)o1	47.2*	25.5%	?	?	83.5*
COc1ccc(NC(=O)c2cccc(N3C(=O)C4C5C=CC(C5)C4C3=O)c2)c(OC)c1 (stereo not given)	9.3	5.0%	·	·	16.9
COc1ccc(OCc2cc(C(=O)NC3CCOCC3)no2)c2ccccc12	22.1*	-7.7%	17.8%[46.1 µM]	0.7%[46.1 µM]	18.4
COc1cccc(COc2ccc3ccc(=O)oc3c2)c1	35.1*	-6.6%	18.4%[46.1 µM]	-3.7%[46.1 µM]	65.4*
CCN(CC)CCN(C(=O)c1cc2c(ccc3ccccc32)oc1=O)c1nc2cc3c(cc2s1)OCCO3	21.3*	-8.2%	?	11.3%[46.1 µM]	11.4
CCOc1ccc(NC(=O)CC2SC(N)=NC2=O)c([N+](=O)[O-])c1 (stereo not given)	8.9	9.1%	?	16.8%	-28.4
CCOc1ccccc1Nc1nc2ccccc2[nH]1	17.2*	-9.1%	-4.0%	2.4%	22.1
Cn1c(=O)c(-c2cc(Br)ccc2N)nc2ccccc21	32.9*	-18.1%	27.5%	13.4%	60.1
O=C(NCCc1ccc(F)cc1)c1ccc([N+](=O)[O-])cc1	33.8*	3.4%	8.9%	-18.1%	66.8*
CCc1cccc(NC(=O)C2CCC(CNS(=O)(=O)c3ccc(Br)s3)CC2)c1 (stereo not given)	·	·	0.7%[46.1 µM]	18.7%[46.1 µM]	·
Cc1cccc(-n2c3nc(=O)[nH]c(=O)c-3cc3ccc(Cl)cc32)c1C	·	·	?	-0.4%[46.1 µM]	·
Cc1nc(Oc2ccc(S(=O)(=O)N3CCOCC3)cc2Cl)c2c3c(sc2n1)CCCC3	-0.8	-3.0%	?	?	-6.6
O=C(Nc1cccc(F)c1)Nc1ccnn1C1CCN(C(=O)c2cscn2)CC1	41.3*	-0.6%	?	9.6%	51.2*
O=C(CN1C(=O)/C(=C\c2cccs2)SC1=S)Nc1cccc(C(=O)O)c1	11.4	4.6%	?	-17.6%[46.1 µM]	52.7*
COc1ccc(OCc2cc(C(=O)N(C)Cc3cnccn3)no2)c(Cl)c1	46.0*	-7.3%	-5.8%	-15.2%	77.9*
COC(=O)C1=C(C)NC(C)=C(C(=O)OCCSc2ccccc2)C1C (stereo not given)	13.4*	·	·	·	23.1*
Cc1ccc(OCC(=O)N/N=C\c2cccs2)c([N+](=O)[O-])c1	39.1*	-1.7%	6.5%	14.7%	37.0*
Cc1nnc(SCC(=O)Nc2nsc(-c3ccc(C(C)(C)C)cc3)n2)s1	23.2*	-1.6%	·	·	31.8
CCNC(=S)Nc1cccc([N+](=O)[O-])c1	-3.1	·	-10.1%	6.9%	-1.0
c1cc2c3c(cccc3c1)NC1(CCCC1)N2	·	9.7%	-22.0%	8.2%	·
Cc1ccc(C(=O)NC(=S)Nc2ccc(S(=O)(=O)N3CCN(C)CC3)cc2)cc1	25.9*	11.5%	?	-14.9%	18.1
O=C(O)c1ccc(N/N=C/c2ccncc2)cc1	25.4*	-5.7%	·	·	35.1*
CCCCCCCCN1C(=O)[C@H](CC(=O)N2CCCC2)C[C@@]2(C(=O)OCC)CCCC=C12	·	6.5%	·	·	·
CCN(N=O)c1ccc(C=C2C=Cc3ccccc32)cc1	·	?	?	3.98µM*	·
O=C(Nc1ccccc1)c1cc2ccccc2s1	·	-6.2%	?	?	·
Cc1cccc(OCC2=NS(=O)(=O)c3ccccc3N2)c1	38.4*	2.8%	4.3%	0.0%	106.4*
